Measurements reported in PubChem BioAssay AID1220 (Sanford-Burnham Center for Chemical Genomics, 2008).
In all, about 190,000 compounds went through this assay and about 1,300 (0.68%) were called active. This is one part of a sample in which actives are shown more often than they occur. Values without a mark were called inactive. Rule as the data show it: active = inhibition above about 50%; inactive = the rest.

biological target: Mannose-6-phosphate isomerase (Homo sapiens) (UniProt P34949); experiment: MPI inhibition at elevated mannose 6-phosphate – biochemical, fluorescence intensity, high mannose 6-phosphate, primary screen (AID 1220); conditions: recombinant PMI enzyme, coupled fluorescence intensity; at 20 µM; active compounds read high
Sequence (P34949 whole entry, looked up): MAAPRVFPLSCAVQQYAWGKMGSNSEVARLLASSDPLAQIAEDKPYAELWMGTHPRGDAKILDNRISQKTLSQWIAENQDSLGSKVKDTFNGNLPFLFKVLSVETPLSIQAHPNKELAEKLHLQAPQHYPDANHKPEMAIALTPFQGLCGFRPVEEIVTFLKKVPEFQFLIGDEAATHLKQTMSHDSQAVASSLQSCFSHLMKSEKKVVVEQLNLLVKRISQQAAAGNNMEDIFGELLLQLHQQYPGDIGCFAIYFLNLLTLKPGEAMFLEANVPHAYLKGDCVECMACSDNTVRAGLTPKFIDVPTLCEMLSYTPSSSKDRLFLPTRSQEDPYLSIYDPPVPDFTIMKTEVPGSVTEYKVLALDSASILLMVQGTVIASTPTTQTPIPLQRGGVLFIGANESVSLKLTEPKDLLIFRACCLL

SMILES	inhibition
CCCN(Cc1cc2ccc(C)cc2[nH]c1=O)C(=O)c1ccccn1	11%
CSc1ccccc1NC(=O)c1onc(C)c1Cl	-2.4%
CCN1C(=O)N(C)C2(c3ccccc3)N(C)C(=O)N(C)C12c1ccccc1 (configuration not stated)	12.7%
CC(=O)Oc1cc2oc(=O)cc(C)c2cc1OC(C)=O	55.7% (active)
N#CC1=C(N)Oc2c(sc3ccccc23)C1c1ccco1 (configuration not stated)	53.1% (active)
CC(=O)Oc1c(C)cc(O)c2ccccc12	19.2%
Cc1nn(-c2ccc(Cl)cc2)c(N)c1C(O)(CSc1nccn1C)C(F)(F)F (configuration not stated)	10.3%
Cc1ccc(-c2nc(N)sc2C)cc1	-10.2%
CN(CCC#N)C(=O)COc1ccc(Br)cc1Cl	-5.3%
CCCOc1ccc(S(=O)(=O)n2cc(Br)c(=O)[nH]c2=O)cc1	-4.8%
CCC(C)(C)NC(=O)C(c1ccccn1)N(C(=O)c1csnn1)c1ccc(C)cc1 (configuration not stated)	-1.6%
O=C(CSc1ccc(C(F)(F)F)cc1[N+](=O)[O-])Nc1ccc2ccccc2c1	10.8%
CCOC(=O)/C(C#N)=C\c1cc(OC)c(OC)cc1[N+](=O)[O-]	69.6% (active)
C=CCn1c(COc2ccc(Cl)cc2)nnc1SCC(=O)NCC(=O)OCC	-3.6%
Cc1cc2nnc(SC3CCCCN(C(=O)c4ccc(F)cc4)C3=O)n2c2ccccc12 (configuration not stated)	3%
O=C(c1cccnc1)N1C2C=CC(C2)C1(C(F)(F)F)C(F)(F)F (configuration not stated)	-7.8%
CC(C)OCCCNc1ncc2c(n1)CC(c1ccc(N(C)C)cc1)CC2=O (configuration not stated)	22.7%
O=[N+]([O-])c1ccc(SCc2ccco2)cc1N1CCOCC1	1.4%
O=C1C(Cl)=C(NCCCO)C(=O)c2ccccc21	2.8%
COc1cc(/C=C(\C#N)c2nc3ccc(C)cc3[nH]2)c([N+](=O)[O-])cc1OC	47.8%
O=[N+]([O-])c1ccc(COc2cccc(CNc3ccc(F)cc3)c2)cc1	-3.6%
Cc1noc(C)c1S(=O)(=O)N1CCC(C(=O)NCCCN2CC(C)CC(C)C2)CC1 (configuration not stated)	54.6% (active)
c1ccc(CCNc2ncnc3ccccc23)cc1	6.3%
COc1ccc(N2CCN(CCC3Oc4cc([N+](=O)[O-])ccc4NC3=O)CC2)cc1 (configuration not stated)	38.8%
COc1ccc(C(c2sc3nc(C)nn3c2O)N2CCCCC2)cc1 (configuration not stated)	4.3%
O=C(CN(C(=O)Cn1nnc(-c2ccccc2F)n1)c1cccc2c1CCCC2)NCc1ccccc1	28.1%

SMILES	inhibition
CC1=C(C)/C(=N\OC(=O)/C=C/c2ccccc2)C=CC1=O	35.2%
CCOC(=O)N1CCN(Cc2c(NC(=O)c3ccco3)sc(C)c2C)CC1	3.6%
COc1ccc(NC(=O)CSc2nc3c(c(=O)n2-c2ccccc2)SCC3)c(OC)c1	2.7%
O=c1c2cc(NC(=S)NCc3cccnc3)ccc2nc2n1CCCCC2	1.2%
O=[N+]([O-])c1ccc(Oc2ccc(F)cc2Br)c2ccncc12	50% (active)
CCc1cccc(C)c1NC(=O)CO/N=C(\C)c1cc2ccccc2o1	60.5% (active)
CCOC(=O)c1sc(NC(=O)c2ccccc2F)c(C(N)=O)c1C	56.6% (active)
N#Cc1nc(-c2cccs2)oc1NCC1CCCO1 (configuration not stated)	0.2%
CCOc1ccc(C(=O)CC(Sc2ccc(C)cc2)C(=O)O)cc1 (configuration not stated)	-4%
COc1cc(C2C(C#N)=C(C)NC3=C2C(=O)CC(C)(C)C3)ccc1O (configuration not stated)	3.8%
CCCCC(=O)OCC(=O)c1[nH]c(C)c(C(C)=O)c1C	-12%
CCOC(=O)N1CCC(NC(=O)c2ccc3c(c2)N(C)CCS3)CC1	55.2% (active)
c1ccc(COc2cccc(CNCc3ccccn3)c2)cc1	-10.4%
CC(C)c1ccc(S(=O)(=O)/N=C2/C=C(Sc3ncn[nH]3)C(=O)c3ccccc32)cc1	80% (active)
CCOC(=O)C(Cc1ccc(Cl)cc1Cl)c1ccno1 (configuration not stated)	0.3%
CC(=O)Nc1c(O)c2ccccc2[nH]c1=O	17.5%
c1ccc(-n2cnc3ccccc32)cc1	-1.2%
COc1ccc(CCN2CC(C#N)=C3c4cc(OC)c(OC)cc4CCN3C2)cc1OC	21.4%
Cc1cc(C)n(CCN(C)c2nc3nonc3nc2NC2CC2)n1	14.8%
Cc1[nH]c2ccccc2c1CCNC(=O)c1c(N)no[n+]1[O-]	15.2%
Nn1cnnc1N/N=C/c1ccc(Cl)c([N+](=O)[O-])c1	60.2% (active)
Cc1ccc(C)c(OCC(=O)N/N=C/c2ccsc2)c1	3%
O=C(NCc1ccco1)C1CCN(c2nc3ccccc3n2Cc2ccccc2F)CC1	25.8%
CCC1(CC)C(=O)N=C2c3ccccc3C(=O)N21	-2.6%
CC(=O)c1ccc(NC2OC(C)C(O)C(O)C2O)cc1 (configuration not stated)	20.1%
Nc1ccc(OCC(O)C[n+]2ccc(CCS(=O)(=O)[O-])cc2)cc1 (configuration not stated)	53.8% (active)

SMILES	inhibition
CCOc1cc(/C=C2\N=C(SC)SC2=O)cc([N+](=O)[O-])c1OC(C)=O	35.6%
O=C(CCc1ccc(S(=O)(=O)N2CCOCC2)cc1)N/N=C/c1cccc(O)c1	-6.2%
CN(C)N1C(N)=C(C#N)C(c2ccsc2)C2=C1CC(C)(C)CC2=O (configuration not stated)	18.1%
Cc1ccc(N=C2NC(=O)c3cc([N+](=O)[O-])ccc32)cc1	6.9%
COCCCNC(=O)c1c(N)n(-c2ccc(S(N)(=O)=O)cc2)c2nc3ccccc3nc12	38.7%
S=c1[nH]ncc2ccccc12	-67.9%
Cc1ccc2nc(C)c(C)nc2c1N	23.4%
CCOC(=O)N1CCN(C(=O)C2CCN(Cc3nc(-c4ccccc4C)oc3C)CC2)CC1	-4.9%
COc1cc(NCCCCCCCN)c2ncccc2c1	50.3% (active)
COc1ccc(/C=N/S(=O)(=O)CCc2ccccc2)c(OC)c1	7.5%
O=C(O)Cc1c[nH]c2cccc(O)c12	51.5% (active)
Cc1ccc(NC(=S)Nc2ccc3cn[nH]c3c2)cc1C	15.4%
CNS(=O)(=O)c1ccc(NC(=S)Nc2ccc3c(c2)OCO3)cc1	55.7% (active)
OCCNCC(O)Cn1ccc2ccccc21 (configuration not stated)	12%
CCn1c(Cc2ccccc2)nnc1SCC(=O)c1cccc([N+](=O)[O-])c1	5.6%
Cc1c(-n2cc(C(=O)O)c(=O)c3cc(F)c(N4CCCC4)c(F)c32)c(=O)n(-c2ccccc2)n1C	16%
O=C(NC1CC1)C1=C[C@H](c2csc3ccccc23)C[C@H](OCCCCO)O1	1.4%
Cc1ccc(S(=O)(=O)Nc2ccc3c(c2)nc(CN2CCCC2)n3C)cc1	-2.1%
CC1(C)CC(=O)C(C=Nc2ccc(O)cc2)=C(O)C1	21.8%
COC1=C(Nc2ccc(C)cc2)C(=O)c2ccccc2C1=O	-3.1%
COc1cc(NC(=S)Nc2cccc(C)n2)cc(OC)c1OC	-3.5%
COc1ccc(/C=C/C(=O)c2ccc(OC)cc2OC)cc1	2.1%
Cc1cccc(NS(=O)(=O)c2cc(C(=O)N3CCOCC3)ccc2Cl)c1	6.8%
COc1ccc2[nH]c(=O)c(CNc3ccccc3)cc2c1	44.2%
CC(C)N1C(=O)CC(Nc2cccc3cccc(N)c23)C1=O (configuration not stated)	64.5% (active)
CCNc1ccc2noc3c2c1C(=O)c1ccccc1-3	46%

SMILES	inhibition
COc1ccccc1NC(=O)c1ccc(-c2ccccc2F)o1	-0.4%
O=C(NC(=S)Nc1cc(C(F)(F)F)ccc1N1CCOCC1)c1sc2ccccc2c1Cl	2.7%
CCN(CC)C(=S)SSC(=S)N(CC)CC	0.3%
O=C(O)C1=C[C@H](c2csc3ccccc23)C[C@H](OCCCCO)O1	-1.5%
COc1ccc(-c2nn(CCC#N)cc2/C=N/O)cc1OC	10.3%
CCC(=O)Nc1cc(C(C)C)c(O)cc1C	-2.4%
CNc1nc(-c2ccccc2)cc(C)c1S(C)(=O)=O	56% (active)
Cc1cc(C(=O)Nc2ccccc2C#N)n(-c2ccccc2)n1	1.2%
O=S(=O)(c1ccccc1)c1nc(NCc2cccnc2)sc1Cl	-5.8%
Nc1ncc(Br)cc1N=Cc1ccccc1	24.6%
O=C(O)C1CCC(Cn2c(SCc3cc(=O)n4cc(Br)ccc4n3)nc3ccsc3c2=O)CC1 (configuration not stated)	5.7%
COC(=O)c1ccc(C(=O)Nc2ccc(C(C)C)cc2N)cc1	-2.9%
Cc1ccccc1NC(=S)NCc1ccc(Cl)cc1	9.2%
CCc1ccccc1N1CC23C=CC(O2)C(C(=O)OCC(C)C)C3C1=O (configuration not stated)	7.8%
CC1=CC(C)(C)N(C(=O)CNC2CCCCC2)c2cc(C)ccc21	2.1%
CC(C)C1=CC(=NS(=O)(=O)c2cccc([N+](=O)[O-])c2)C=C(C(C)C)C1=O	59.4% (active)
COCc1cc([C@@H]2C[C@H]3CN(c4ccccc4)C(=O)[C@]34CCCN24)ccc1OC	13.6%
CC(C)(C)[C@H]1C=C(C(=O)N2CCN(Cc3ccc4c(c3)OCO4)CC2)O[C@@H](OCc2ccc(CO)cc2)C1	2.7%
CCn1cnc2cc(NCc3nc4ccccc4n3C)ccc21	14.9%
CCc1nc(N2CCOCC2)c(C#N)c2c1CCCC2	4.2%
COc1cc(/C=C/C(=O)Nc2cc(S(=O)(=O)N3CCOCC3)ccc2N2CCCC2)cc(OC)c1OC	19.5%
O=C1c2ccccc2C(=O)c2cc(S(=O)(=O)Nc3ccccc3)ccc21	60.3% (active)
O=C(Cc1cccc2ccccc12)Nc1ccc(OC(F)F)c(Cl)c1	10%
Cn1c(=O)c(-c2ccccc2)nc2ccccc21	4.9%
